Data reported in the supplement of paper PMC11172423.

Test system: Falciformispora senegalensis CBS197.79
Experiment: growth relative to untreated control; higher = less inhibition, active = 20 or less
Settings: 25 µM
Outline: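 Hyphal fragments of M. mycetomatis MM55 or F. senegalensis CBS197.79 were suspended in colourless RPMI 1640 with L-glutamine and MOPS at 68–72% transmission at 660 nm. They were exposed in 96-well plates to compound at 100 or 25 µM for 7 days at 37 °C. Viability was read with MTS (2 h, 490 nm) or resazurin (600 nm). Growth is metabolic activity relative to the untreated growth control, both corrected with a medium-plus-dye blank.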

**Q.** How did the growth turn out when `CCOc1cc(C(C)(C)C)ccc1C1=N[C@@](C)(c2ccc(Cl)cc2)[C@@](C)(c2ccc(Cl)cc2)N1C(=O)N1CCN(CCCS(C)(=O)=O)CC1` was run?
**A.** Its growth is 99.6% (inactive).

**Q.** With `C=CC[C@@H]1/C=C(\C)C[C@H](C)C[C@H](OC)[C@H]2O[C@@](O)(C(=O)C(=O)N3CCCC[C@H]3C(=O)O[C@H](/C(C)=C/[C@@H]3CC[C@@H](O)[C@@H](OC)C3)[C@H](C)[C@@H](O)CC1=O)[C@H](C)C[C@@H]2OC` as the compound, how does the growth read?
**A.** The growth was 103% (inactive).

**Q.** For `CC(C)Oc1ccc(-c2nc(-c3cccc4c3CC[C@@H]4NCCO)no2)cc1C#N`, which growth is on record?
**A.** The growth was 9.29% (active).

**Q.** For `S=C(NCc1ccc2c(c1)OCO2)N1CCN(c2ncnc3c2oc2ccccc23)CC1`, which growth is on record?
**A.** The growth was 113% (inactive).

**Q.** How did the growth turn out when `CCOc1ccc(-c2nc(NC(=O)Cc3cccc(OC)c3)sc2C)cc1` was run?
**A.** The growth was 93.7% (inactive).

**Q.** How did the growth turn out when `CO/C=C(/C(=O)OC)c1ccccc1COc1c(C)c(-c2ccc(C)cc2C)nn1C` was run?
**A.** The growth was 46.5% (inactive).

**Q.** With `O=C(NCCN1CCCC1)c1ccc(Nc2nccc(-c3ccc(Cl)cc3)n2)cc1` as the compound, how does the growth read?
**A.** Its growth is 83.6% (inactive).

**Q.** `O[C@@H](c1cc(C(F)(F)F)nc2c(C(F)(F)F)cccc12)[C@H]1CCCCN1` was tested. Which growth did it give?
**A.** Its growth is 8.55% (active).

**Q.** `N=C(N)Nc1ccc(C(=O)Oc2ccc3cc(C(=N)N)ccc3c2)cc1` was tested. Which growth did it give?
**A.** Its growth is 107% (inactive).

**Q.** For `Cc1nc(NCc2ccc(F)cc2)nc(NCC(C)(C)C)c1C`, which growth is on record?
**A.** Its growth is 15.9% (active).

**Q.** For `CC(C)Nc1cccnc1N1CCN(C(=O)c2cc3cc(NS(C)(=O)=O)ccc3[nH]2)CC1`, which growth is on record?
**A.** The growth was 101% (inactive).

**Q.** For `CC(C)(C)Nc1ncc2nc(Nc3cccc(C(F)(F)F)c3)n(CC3CCNC3)c2n1` (stereo unspecified), which growth is on record?
**A.** Its growth is 94.5% (inactive).

**Q.** `N#Cc1ccc(-c2ccc3nc(Oc4ccc(C(F)(F)F)cn4)cn3c2)nc1` was tested. Which growth did it give?
**A.** Its growth is 101% (inactive).

**Q.** Which growth does the source give for `Cc1c2c(n3c(nc4ccccc43)c1C#N)N(CCN(C)C)CC2` here?
**A.** The growth was 64.5% (inactive).

**Q.** With `O=C(c1ccc(Nc2nccc(-c3ccc(Cl)cc3)n2)cc1)N1CCS(=O)(=O)CC1` as the compound, how does the growth read?
**A.** The growth was 80.5% (inactive).

**Q.** `Cn1c(O)nnc1Cn1ccc(C(F)(F)F)c(Oc2cc(Cl)cc(C#N)c2)c1=O` was tested. Which growth did it give?
**A.** Its growth is 106% (inactive).

**Q.** With `CCS(=O)(=O)N1CC(CC#N)(n2cc(-c3ncnc4[nH]ccc34)cn2)C1` as the compound, how does the growth read?
**A.** The growth was 102% (inactive).

**Q.** With `O=C(NC1CCN(CCOc2ccc(Cl)cc2)CC1)c1c[nH]c2ccncc2c1=O` as the compound, how does the growth read?
**A.** Its growth is 73.5% (inactive).

**Q.** `Cc1ccc(-c2cc(C(F)(F)F)nn2-c2ccc(S(N)(=O)=O)cc2)cc1` was tested. Which growth did it give?
**A.** Its growth is 102% (inactive).

**Q.** For `Cc1cc(Nc2cc(N)ncn2)c(=O)n2c1C(=O)NC21CCCCC1`, which growth is on record?
**A.** The growth was 111% (inactive).

**Q.** With `O=C(NC1CCCc2c1[nH]c1ccc(Cl)cc21)c1ccccn1` (stereo unspecified) as the compound, how does the growth read?
**A.** The growth was 107% (inactive).

**Q.** How did the growth turn out when `COc1cc(N2CCN(C)CC2)ccc1Nc1nccc(-c2cn(C)c3cnccc23)n1` was run?
**A.** Its growth is 69.1% (inactive).

**Q.** `Cc1cccc2c1N(C(=O)c1cc(Br)nn1-c1ncccc1Cl)CN(C(C)C)C2=O` was tested. Which growth did it give?
**A.** The growth was 94% (inactive).

**Q.** Which growth does the source give for `Cc1nn(C2CCS(=O)(=O)C2)c(C)c1C1Nc2ccccc2C(=O)N1Cc1ccc2c(c1)OCO2` (stereo unspecified) here?
**A.** Its growth is 84.3% (inactive).

**Q.** For `OB(O)O`, which growth is on record?
**A.** Its growth is 90.6% (inactive).

**Q.** `C[C@H](NC(=O)c1cc2ccc(F)cc2[nH]1)c1ccccc1` was tested. Which growth did it give?
**A.** The growth was 91.5% (inactive).

**Q.** Which growth does the source give for `CN(C)CCNC(=O)c1csc(Nc2ccc(Cl)c(Cl)c2)n1` here?
**A.** Its growth is 92.7% (inactive).

**Q.** With `CC(C)C(=O)OCC(=O)[C@@]12OC(C3CCCCC3)O[C@@H]1C[C@H]1[C@@H]3CCC4=CC(=O)C=C[C@]4(C)[C@H]3[C@@H](O)C[C@@]12C` (stereo partly specified) as the compound, how does the growth read?
**A.** The growth was 109% (inactive).

**Q.** How did the growth turn out when `CS(=O)(=O)c1ccc(-c2cnn3c2NC(c2cccc(S(=O)(=O)C4CC4)c2)CC3)cc1` (stereo unspecified) was run?
**A.** Its growth is 72.5% (inactive).

**Q.** How did the growth turn out when `O=C1NCN(c2ccccc2)C12CCN(CCCC(c1ccc(F)cc1)c1ccc(F)cc1)CC2` was run?
**A.** The growth was 3.66% (active).

**Q.** How did the growth turn out when `CS(=O)(=O)NC1CCN(C(=O)c2ccc(Nc3nccc(-c4cc(Cl)cc(C(F)(F)F)c4)n3)cc2)C1` (stereo unspecified) was run?
**A.** Its growth is 93.2% (inactive).

**Q.** `N#Cc1cccc(C(=O)NC2CCN(c3ccnc(Nc4ccc(F)cc4)n3)C2)c1` (stereo unspecified) was tested. Which growth did it give?
**A.** The growth was 89.5% (inactive).

**Q.** How did the growth turn out when `CN(C)c1ncc2nc(Nc3cc(Cl)cc(C(F)(F)F)c3)n(C3CCNCC3)c2n1` was run?
**A.** Its growth is 102% (inactive).

**Q.** With `CN(c1ncc2nc(Nc3cc(Cl)cc(C(F)(F)F)c3)n(C3CCNCC3)c2n1)C1CC1` as the compound, how does the growth read?
**A.** The growth was 90.9% (inactive).

**Q.** `COc1c(C)c2c(c(O)c1C/C=C(\C)CCC(=O)O)C(=O)OC2` was tested. Which growth did it give?
**A.** Its growth is 102% (inactive).

**Q.** How did the growth turn out when `O=C(c1ccc(Nc2nccc(-c3ccc(C(F)(F)F)c(Cl)c3)n2)cc1)N1CC(O)C1` was run?
**A.** Its growth is 97.7% (inactive).
